A selection: hits, their analogues and other compounds. The true share with any hit is near 32%.
PostGolgi yeast: phenotypic screen on post-Golgi transport, primary screen | post-Golgi transport phenotypic cell assay | inhibition, % at 10 µM | 98,000 compounds, 0.9% hits | AID 739, 2007;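 note: yeast cells grown in 1536-well plates; yeast grown about 18 h at 30C before absorbance read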
CYP2C19 inhib: blockers of cytochrome P450 2C19 activity – biochemical, luminescence, ADME assay, primary screen | CYP2C19 Supersomes, luciferin-H EGE luminescence, 30 min | AID 778, 2007 | inhibition, % at 5 µM | P33261 | 96,000 compounds, 21% hits;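 active = CYP2C19 inhibition above a set limit at 5 µM in the primary screen, cut at about 50% in these data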
Target sequence (P33261 whole entry, looked up): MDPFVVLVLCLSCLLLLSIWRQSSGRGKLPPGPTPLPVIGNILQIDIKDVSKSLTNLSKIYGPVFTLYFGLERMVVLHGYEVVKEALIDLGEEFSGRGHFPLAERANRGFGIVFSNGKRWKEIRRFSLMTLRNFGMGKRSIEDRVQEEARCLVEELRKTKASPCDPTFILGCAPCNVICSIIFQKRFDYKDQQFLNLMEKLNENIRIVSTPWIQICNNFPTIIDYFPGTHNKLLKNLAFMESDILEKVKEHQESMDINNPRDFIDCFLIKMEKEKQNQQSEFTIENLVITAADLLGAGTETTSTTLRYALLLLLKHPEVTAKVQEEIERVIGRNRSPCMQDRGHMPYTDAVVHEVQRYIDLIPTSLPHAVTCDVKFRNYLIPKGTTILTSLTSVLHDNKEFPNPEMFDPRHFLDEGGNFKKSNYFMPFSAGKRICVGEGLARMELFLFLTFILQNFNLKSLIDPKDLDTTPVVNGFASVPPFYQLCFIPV
PostGolgi ctrl: growth inhibition of yeast control strain, primary screen, counter-screen for post-Golgi transport modulator project. inhibition, % at 10 µM. 98,000 compounds, 5% hits. AID 738, 2007. efflux-deficient yeast background strain, growth absorbance A615, 16 h
CYP2C9 activ: human CYP2C9 activators, primary screen, biochemical, luminescence; recombinant CYP2C9, luciferin-H conversion; active compounds read high; factor 1 = untreated enzyme, 0 = blocked; activation factor at 5 µM; 96,000 compounds, 1.4% hits; AID 1024, 2008;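 active = activation factor of 2 or more for CYP2C9 at a 5 µM dose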
CYP2C19 act: human CYP2C19 activators, primary screen, biochemical, luminescence; Cytochrome P450 2C19 (Homo sapiens), P33261; recombinant CYP2C19, luciferin-H EGE luminescence; active compounds read high; 0 = fully inhibited enzyme, 1 = untreated enzyme; activation factor at 5 µM; 96,000 tested, under 10 active;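 active = activation factor of at least 2 at 5 µM in the primary screen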
CYP2C9 inh: blockers of cytochrome P450 2C9 activity – biochemical, luminescence, ADME assay, primary screen; 96,000 compounds, 20% hits; CYP2C9 Supersomes, luciferin-H conversion; P11712; inhibition, % at 5 µM;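 active = blocking of liver enzyme CYP2C9 beyond about 50% at 5 µM, limit read from the data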
Each line names hits and unclear results; the compound was inactive in the other large screens. Cut-off read from the data, not from the text of the source, unless noted: active = inhibition above about 30%; inactive = the rest.

COc1cccc(C2C3=C(CC(C)(C)CC3=O)OC(N)=C2[N+](=O)[O-])c1 (configuration not stated)	none
Clc1ccccc1COc1ccccc1-c1nnco1	CYP2C9 inh 50.3
CCc1cc(OCCCSc2nc(C)cc(=O)[nH]2)ccc1Cl	CYP2C19 inhib 70
O=C(COc1ccccc1)Nc1ccc2c(c1)nc1n2CCSC1	none
O=C1CCCCCN1C(=O)c1cccc(C(=O)N2CCCCCC2=O)c1	none
COc1ccc(NC(=O)c2ccc(C(=O)c3cc(OC)ccc3OC)cc2)cc1	none
O=[N+]([O-])c1cc(C(F)(F)F)ccc1Sc1ccc2ccccc2n1	none
COCc1ccc2oc(C(=O)O)cc2c1	none
CCOc1ccccc1NC(=O)CSc1c(C)n[nH]c1C	none
COc1ccc(S(=O)(=O)Nc2cc(C(C)C)c(O)cc2C)cc1	CYP2C19 inhib 88
O=C(Nc1ccccc1C(=O)NC(Cc1c[nH]c2ccccc12)C(=O)O)c1ccco1 (configuration not stated)	none
Cc1ccc(C2c3c(oc4cc(C)c(C)cc4c3=O)C(=O)N2CCCN2CCOCC2)cc1 (configuration not stated)	none (no result: PostGolgi yeast, PostGolgi ctrl)
COc1cccc(OCCCCSc2ncccn2)c1	none
CCCOc1ccc(C(=O)NC(C)C(=O)O)cc1 (configuration not stated)	none
O=C(Nc1nccs1)C(=O)c1c[nH]c2ccccc12	CYP2C19 inhib 63
Cc1ccccc1NC(=O)C1CC(=O)N(c2ccc3c4c(cccc24)CC3)C1 (configuration not stated)	CYP2C9 inh 55.1
Cc1cccc(NC(=O)COc2ccc3oc4c(c3c2)CCCC4)n1	CYP2C19 inhib 51.3, CYP2C9 inh 85.3
Cc1occc1C(=O)N1CCN(c2ncccn2)CC1	none
Cc1nc2cc(N3CCCCC3)c(NC(=O)c3ccncc3)cc2c(=O)n1Cc1ccc(Cl)cc1	CYP2C9 inh 73.6
O=C(NCCc1c[nH]c2ccccc12)c1cccnc1	none
Cc1ccc(N(CC(=O)O)S(C)(=O)=O)cc1Cl	none
CS(=O)(=O)N1CCC(C(=O)NCCN2CCN(Cc3ccccc3)CC2)CC1	PostGolgi yeast 31
CC(C)NC(=S)NNC(=O)C12CC3CC(CC(C3)C1)C2	none
O=C(COc1ccccc1)N1CCN(S(=O)(=O)c2cccs2)CC1	CYP2C19 inhib 64
O=S(=O)(c1ccc2ccccc2c1)N(CC(O)COCc1ccco1)c1ccccc1 (configuration not stated)	PostGolgi ctrl 31
COC(=O)c1ccc(C2Nc3ccc(/C(C)=N/NC(=O)C(OC)c4ccccc4)cc3C3C=CCC32)cc1 (configuration not stated)	none
Cc1ccc2[nH]cc(C(=O)CN3CCN(c4ccccn4)CC3)c2c1	CYP2C19 inhib 87, CYP2C9 inh 84
CC(C)Nc1nc(-c2ccccc2)nc(-n2ccnc2)n1	none
COc1ccc(CNC(=O)Nc2cccc3ccccc23)cc1	CYP2C19 inhib 89
CC(C)=C1C2C=CC1C(C(=O)Nc1cccc(C)c1)C2C(=O)O (configuration not stated)	none
CCOc1ccc(N2CC(C(=O)Nc3ccccc3N3CCOCC3)CC2=O)cc1 (configuration not stated)	CYP2C9 inh 85.0
Cc1ccc(Cn2c(=O)n(Cc3ccco3)c(=O)c3ccccc32)cc1	none (no result: CYP2C19 inhib, CYP2C9 activ, CYP2C19 act, CYP2C9 inh)
CCN(CC)C(=O)c1sc(NC(=O)c2cc(-c3ccc(C)s3)nc3ccccc23)c(C(=O)OC)c1C	CYP2C9 inh 51
COC(=O)c1c(NC(=O)CSc2nnnn2-c2ccccc2)sc2c1CCCC2	CYP2C9 inh 72
CCN(CC)c1ncnc2c1[nH]c1ccccc12	none
COc1cc(C(=O)Nc2ccccc2N2CCN(S(C)(=O)=O)CC2)cc(OC)c1OC	CYP2C9 inh 78.9
CCCCCCC(=O)NC(Nc1ccc(S(N)(=O)=O)cc1)C(Cl)(Cl)Cl (configuration not stated)	CYP2C9 inh 53
O=C(CCc1n[nH]c(=O)[nH]c1=O)N1CCOCC1	none
O=C(CC1C(=O)N(c2ccc(F)cc2)C(=O)N1Cc1ccccn1)Nc1ccccc1 (configuration not stated)	CYP2C19 inhib 56.0
CCN(C(=O)C1CCN(S(=O)(=O)c2ccc3c(c2)oc(=O)n3C)CC1)c1cccc(C)c1	none
COc1ccc(CNC(=O)CN2C(=O)C3CCCN3c3ncc(Cl)cc32)cc1 (configuration not stated)	CYP2C19 inhib 82, CYP2C9 inh 52
Clc1ccc(-c2cc(CSc3cccc(Cl)c3)on2)cc1	CYP2C19 inhib 75.4
O=C(CCSc1ccccc1)N1CCN(C(=O)c2ccco2)CC1	none
COCCn1nnnc1C(C(C)C)N(Cc1cccnc1)Cc1ccccc1Cl (configuration not stated)	CYP2C19 inhib 95, PostGolgi ctrl 38
CC(C)C1C(c2ccccc2)N(C)C(c2ccccc2)CC1(O)c1ccccc1 (configuration not stated)	PostGolgi ctrl 33
CCOc1ccc(NS(=O)(=O)c2ccc(NS(=O)(=O)c3ccccc3)cc2)cc1	CYP2C19 inhib 55, CYP2C9 inh 95
CCOC(=O)CSc1nc(NC#N)nc(N(CC)CC)n1	none (no result: CYP2C19 inhib, CYP2C9 activ, CYP2C19 act, CYP2C9 inh)
COc1ccc(Cc2nnc(NC(=O)c3ccco3)s2)cc1OC	none
CC1Cc2cc(/C(O)=C3/C(=O)C(=O)N(CCCn4ccnc4)C3c3cccnc3)ccc2O1 (configuration not stated)	none
Cc1ccc(CNC(=O)COC(=O)c2c(C)noc2C)cc1	CYP2C19 inhib 85.9
CSc1nc(-c2ccco2)nn1C(=O)c1ccc(Cl)cc1	none
Cc1ccc2nc(NC(=O)CNS(=O)(=O)c3ccc(Br)s3)sc2c1	CYP2C9 inh 62.8
CCN(CC)CC(=O)Nc1ccc(C)cc1Br	CYP2C9 inh 62
N#Cc1c(NC(=O)CCC(=O)O)sc2c1CCCC2	none
Cc1ccc(S(=O)(=O)N2CCN(C(=O)CC3CCCC3)CC2)cc1	none
Cc1cccc(Nc2ccccc2C(=O)OCC(=O)NCc2ccco2)c1C	none
O=C(Nc1ccc(N2CCCC2)cc1)c1ccc(Br)o1	CYP2C19 inhib 61
CCc1ccc(S(=O)(=O)NCCc2cn3ccsc3n2)s1	CYP2C19 inhib 68
O=C(Cn1nc(Cc2ccncc2)c2ccccc2c1=O)N1CCc2ccccc2C1	CYP2C19 inhib 88.5, CYP2C9 inh 79.7
Cc1cc(-c2c(C)[nH]n(-c3ccc(Cl)cc3)c2=O)n[nH]1	CYP2C9 inh 55
CCc1nc(N[C@H](C(=O)O)C(C)CC)c2oc3ccccc3c2n1 (some centres not stated)	none
O=c1c2ccccc2sn1-c1cc(S(=O)(=O)N2CCOCC2)ccc1N1CCCC1	CYP2C9 inh 78.7
C=CCn1c(SCC(=O)NCC2CCCO2)nc2scc(-c3ccco3)c2c1=O (configuration not stated)	CYP2C19 inhib 78.0, CYP2C9 inh 81.4
O=C(O)C1CCN(c2nc(-c3ccccc3)nc3c2oc2ccccc23)CC1	none
COc1cccc(CNC(=O)c2ccc3nc[nH]c3c2)c1	none
CCOC(=O)c1nn(-c2ccccc2F)c(-c2ccccc2)c1C(=O)c1ccccc1	PostGolgi ctrl 32
Cc1onc(-c2ccccc2)c1C(=O)Nc1ccc2c(c1)OCO2	CYP2C19 inhib 99, CYP2C9 inh 79
COC(=O)c1cccc(NC(=O)CSc2nnnn2C)c1	none
CC(C)Cn1cc(C(=O)NCCCOC(C)C)c2c3ccccc3n(C)c2c1=O	none

Screening results from PubChem.
